Data on 40 compounds can be found in PubChem BioAssay (NCATS).

Results filed as inconclusive are left out. A call without a number means that no potency is given here. Active and inactive are the calls of the source. Calls follow the shape of the dose curve; as a rule, active = well fitted inhibition curve with a large enough effect; inconclusive = small, poorly fitted or top-dose-only effect; inactive = flat fitted curve, though single readings scatter.
Potency is read from the fitted curve at half-maximal effect.

The experiment is described as follows: qHTS for Inhibitors of Plasmodium falciparum (7G8) proliferation (AID 504316). Also: nearly all actives have a fitted effect of over 65% in size. The following applies: P. falciparum 7G8 in erythrocytes, SYBR Green DNA, 72 h; series mostly up to 6.7 µM. An excerpt:
Plasmodium falciparum is a virulent malarial parasite that kills 1-2 million people worldwide each year. Malaria not only inflicts tremendous suffering and morbidity on the human population, but has dramatically influenced the course of civilization with profound sociological and economic implications (Shah, S. 2010). Transmitted by mosquitoes, the sporozoite form of the parasite enters the blood stream to infect hepatocytes, where they become merozoites that infect red blood cells (erythrocytes). Within erythrocytes, merozoites begin a […] cycle of growth and division, after which the parasite is released to infect new red blood cells. Gametocytes, which form within erythrocytes as well, circulate in the bloodstream and are ingested by the mosquito, thereby completing the life cycle (see CDC website). To profile malarial lines for differential chemical responses and to identify inhibitors of malarial growth, an assay that measures P. falciparum growth and replication within erythrocytes was employed. This assay uses a DNA binding fluorescent dye (SYBR Green) to detect parasite DNA following cell lysis. Because mature erythrocytes lack DNA, only Plasmodium-derived DNA is detected. The P. falciparum line cp250, derived from a malarial isolate from Cambodia, (Mu, J., et al. 2010) was added to the panel of lines, Dd2, HB3, 7G8 and GB4 in this study. Laboratory of Assay Development and Screening Technology [ADST] and NIH Chemical Genomics Center [NCGC] Boston University, Chemistry Department, Center for Chemical Methodology and Library Development [CMLD-BU] NIH National Institute of Allergy and Infectious Diseases [NIAID]
ADST Assay Protocol Summary: The 1536-well SYBR Green viability assay was based on the method of Bennett et al (2004) and described previously in 1536-well format (Yuan J., et al. 2009). For screening 3 ul culture medium was dispensed into 1536 well black clear bottom plates (Aurora Biotechnologies) using a Multidrop Combi (Thermo Fisher Scientific Inc.), 23 nL compounds in DMSO were added by a pin transfer (Cleveland, P.H. and Koutz, P.J, 2005) using a pin tool-based delivery system (Kalypsys), and 5 ul of erythrocytes infected with P. falciparum one of five lines (cp250, Dd2, HB3, 7G8 or GB4, 0.3% parasitemia, 2.5% hematocrit final concentration) were added. The plates were incubated at 37C in a humidified incubator in 5% CO2 for 72 h, and 2 ul lysis buffer (20 mM Tris HCl, 10 mM EDTA, 0.16% saponin, 1.6% triton X, 10X SYBR Green I (supplied as 10,000X final concentration by Invitrogen) was added to each well. The plates were mixed for 25 sec with gentle shaking and incubated overnight at room temperature in the dark. The following morning, fluorescence intensity at 485(14) nm excitation and 535(25) nm emission wavelengths was measured on an EnVision (Perkin Elmer) plate reader. Plate reads were normalized relative to the control inhibitor (0.29 uM artemisinin) and vehicle (DMSO) wells present on each plate and then corrected by an algorithm using vehicle-only control plates at the beginning and end of the compound plate stack. References Shah, S. (2010). The Fever: how malaria has ruled humankind for 500,000 years. New York, Sarah Crichton Books. CDC web site, http://www.cdc.gov/malaria/about/biology/index.html Mu, J., Myers, R.A., Jiang, H., Liu, S., Ricklefs, S., Waisberg, M., Chotivanich, K., Wilairatana, P., Krudsood, S., White, N.J., et Plasmodium falciparum genome-wide scans for positive selection, recombination hot spots and resistance to antimalarial drugs Nature Genetics 2010, 42, pp 268-271 Bennett TN, Paguio, M., Gligorijevic, B., Seudieu, C., Kosar, A. D., Davidson, E., and Roepe, P. D. Novel, rapid, and inexpensive cell-based quantification of antimalarial drug efficacy Antimicrobial Agents Chemother. 2004, 48(5): pp 1807-10 Yuan J, Johnson RL, Huang RL, Wichterman J, Jiang HY, Hayton K, Fidock DA, Wellems TE, Inglese J, Austin CP, Su XZ. […]
On the technique in general: In qHTS, concentration-response curves come from the screen itself.
With `C=CCN1c2ccccc2[C@]23CCC(=O)N(CC(=O)OC)C2=NC(C(=O)OC)=C(C(=O)OC)[C@H]13`, the Potency entry is “inactive”. To `CCN1C(=O)[C@H]2[C@H]3C(=CC[C@@H]2C1=O)C1(OCCCO1)[C@@H]1O[C@H]1[C@H]3O` belongs “inactive”; to `O=C(C=NO)NCCCCNC(=O)C=NO`, “inactive”. Consider `CCN1C(=O)[C@@H]2[C@H]3[C@H](O)[C@H](O)CC(=NO[C@@H]4O[C@H](COC(C)=O)[C@@H](OC(C)=O)[C@H](OC(C)=O)[C@@H]4OC(C)=O)[C@@H]3CC[C@H]2C1=O`, for which the Potency entry is “inactive”. To `C=CCOC(=O)N[C@H](C[N+](=O)[O-])c1ccccc1` belongs “inactive”. The value for `CCOC(=O)CN1C(=O)NC(c2ccc(Br)cc2)C(C(=O)OC)=C1C` (stereo not given) was “inactive”; that for `COc1ccc(-c2nc(-c3ccccc3)oc2Nc2ccc3ccccc3c2)cc1` was “inactive”.

Take `CCOC(=O)[C@@]1([C@@H](NC(=O)OC)c2ccco2)CCCC1=O`: the Potency result was “inactive”. To `COc1ccc([C@]23Cc4ccccc4[C@H](O2)C2=C(O3)C(=O)c3ccccc3C2=O)cc1` belongs 1690 nM (active). For the compound `C=CCN1c2ccccc2[C@]23C[C@@H](C(=O)OC)N(C(=O)c4cccs4)C2=NC(C(=O)OC)=C(C(=O)OC)[C@H]13`, the Potency result was “inactive”.

As to `CC1(OC(=O)C2CCCC2)C(=O)C=C2C=C(c3ccc(C#N)cc3)OC=C2C1=O` (stereo not given), the Potency entry is “inactive”. To `COC(=O)C1=NOC2(C=C(Br)C(OC)=C(Br)C2=O)C1` (stereo not given) belongs “inactive”; to `CCN1C(N(C)CCc2ccc(Br)cc2)=NC(c2ccccc2)C(C(=O)OC)=C1C` (stereo not given), “inactive”. To `COC(=O)C1=C(C(=O)OC)[C@@H]2N(Cc3ccccc3)c3ccccc3[C@@]23C[C@@H](C(=O)OC)N(C(=O)c2cc(C)oc2C)C3=N1` belongs “inactive”; to `CC(C)=CCCC(C)=CCON=C1C[C@@H](O)[C@@H](O)[C@@H]2[C@H]3C(=O)N(C[C@@H]4CCCO4)C(=O)[C@@H]3CC[C@@H]12`, “inactive”.

Consider `CC(C)CON=C1C[C@@H](O)[C@@H](O)[C@@H]2[C@H]3C(=O)N(C[C@@H]4CCCO4)C(=O)[C@@H]3CC[C@@H]12`, for which the Potency entry was “inactive”. To `CC1(O)C(=O)C=C2C=C3CCCN3C=C2C1=O` (stereo not given) belongs “inactive”. In the case of `COc1ccc(COC(=O)NN=C2C[C@@H](O)[C@@H](O)[C@@H]3[C@H]4C(=O)N(c5cccc(Oc6ccccc6)c5)C(=O)[C@@H]4CC[C@H]23)cc1`, the Potency entry is “inactive”. The value for `CCCC[C@@H]1CN2[C@H](c3ccc(Br)cc3)[C@H](C)CC[C@H]2C(=O)O1` was “inactive”; that for `C[C@@H](ON=C1[C@H]2CCn3c(=O)n(-c4ccccc4)c(=O)n3[C@@H]2[C@H](O)[C@@H]2O[C@H]12)c1cn([C@@H]2COC[C@@H]2O)nn1` was “inactive”. To `COC(=O)C(C(=O)OC)[C@@H]1O[C@@]23COCC[C@]2(C)[C@@H]3c2ccccc21` belongs “inactive”; to `CCN1C(=S)NC(c2ccccc2)C(C(=O)OC)=C1C` (stereo not given), “inactive”; to `COC(=O)[C@H]1[C@H](CCc2ccccc2)NC(=O)N(Cc2ccccc2)[C@H]1C`, “inactive”.

On to `C=CCN1C(=O)[C@]2(OCCC=C[C@H]2C)c2ccccc21`, for which the Potency entry was “inactive”.

Consider `COC(=O)CCCC1=CC2=CC(=O)C(C)(OC(=O)c3cccs3)C(=O)C2=CN1CCc1c[nH]c2ccccc12` (stereo not given), for which the Potency result is “inactive”.

With `COC(=O)N1C(c2ccccc2)=Cc2ccccc2C1C1(C(=O)OC)CCCC1=O` (stereo not given), the Potency result is “inactive”. As to `COC(=O)C1=C(C(=O)OC)[C@@H]2N(C)c3ccccc3[C@@]23C[C@@H](C(=O)OC)N(C(=O)c2ccco2)C3=N1`, the Potency entry is “inactive”. To `COC(=O)CC=C1c2ccccc2[C@@H](NC(=O)OC)[C@@H]1C` belongs “inactive”; to `COC1=C[C@H](C(=O)NCc2ccccc2)[C@H](C)[C@@H](c2ccccc2)CC1=O`, “inactive”.

For the compound `CO[C@H](C1CCCCC1)[C@H](C)C=CCC(=O)OCCCc1ccccc1`, the Potency entry was “inactive”. The value for `COC(=O)C1(C(=O)OC)CC=CCc2ccccc2[C@H]1C[N+](=O)[O-]` was “inactive”; that for `C[C@H]1C=CCC(=O)N[C@@H](c2ccccc2)[C@@H](C)C=CCC(=O)N[C@@H]1c1ccccc1` was 426 nM (active). The value for `C=CCC12OC3(OC)CC1[C@H](C)[C@@H](c1ccccc1)C2[C@@]3(C)O` (stereo not given in full) was “inactive”. The value for `O=C(NN=C1C[C@@H](O)[C@H](O)[C@H]2[C@@H]3C(=O)N(C4CCCCC4)C(=O)[C@@H]3CC[C@@H]12)OCc1ccccc1` was “inactive”; that for `COC(=O)NC(c1ccc2c(c1)OCO2)C(C(=O)OC)C(=O)OC` (stereo not given) was “inactive”; that for `COCCN1C(=O)N[C@@H](c2ccccc2)[C@H](C(C)=O)[C@H]1C` was “inactive”. On to `C[C@@H]1C=CCCO[C@]12C(=O)N(CC1CC1)c1cccc(Br)c12`, for which the Potency result is “inactive”. The value for `CC(CCN1CCCc2nc(C)c(C)cc21)=NO[C@H](C)c1cn([C@H](CO)Cc2ccccc2)nn1` was 1510 nM (active).

For `COC(=O)N1C(c2ccccc2)=Cc2ccccc2C1CC(C)=O` (stereo not given), the Potency result was “inactive”.

Take `C=COC[C@H]1CN2[C@H](c3ccc(Br)cc3)[C@H](C)CC[C@H]2C(=O)O1`: the Potency result is “inactive”.
